These results are taken from PubChem BioAssay (NCATS).

A short description of assay [1]: Quantitative High-Throughput drug screen in 47 multiple myeloma cell lines against the NCATS MIPE library collection: PE2_PLB cell viability assay (AID 1919869). Note: nearly all actives have a fitted effect of over 35% in size. Note: potency is the fitted concentration of half-maximal effect. Summed up: (§1)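 Viability after 48 h drug exposure was measured as ATP-dependent luminescence. Cells, 500 per well, sat at 37 °C under 5% CO2; DMSO wells set 100%, media-only wells 0%.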
A short description of assay [2]: Quantitative High-Throughput drug screen in 47 multiple myeloma cell lines against the NCATS MIPE library collection: PCM6_Riken cell viability assay (AID 1919870). Note: nearly all actives have a fitted effect of over 30% in size. Note: potency is the fitted concentration of half-maximal effect. An outline of the steps: as §1
Assay [3] in a line: Quantitative High-Throughput drug screen in 47 multiple myeloma cell lines against the NCATS MIPE library collection: RPMI8226_ATCC cell viability assay (AID 1919871). Note: nearly all actives have a fitted effect of over 30% in size. Note: potency is the fitted concentration of half-maximal effect. An outline of the steps:
as §1

The nature of assay [4]: Quantitative High-Throughput drug screen in 47 multiple myeloma cell lines against the NCATS MIPE library collection: OPM2_DSMZ cell viability assay (AID 1919872). Note: nearly all actives have a fitted effect of over 30% in size. Note: potency is the fitted concentration of half-maximal effect. An outline of the steps: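 Myeloma cell lines, 500 cells per well, exposed to MIPE 4.0 library compounds for 48 h at 37C, 5% CO2. Viability from ATP by CellTiter-Glo luminescence; normalised to DMSO (100%) and media-only (0%) wells.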

Assay [5] in a line: Quantitative High-Throughput drug screen in 47 multiple myeloma cell lines against the NCATS MIPE library collection: KMS11_JCRBsus cell viability assay (AID 1919873). Note: nearly all actives have a fitted effect of over 50% in size. Note: potency is the fitted concentration of half-maximal effect. An outline of the steps: as §1
A short description of assay [6]: Quantitative High-Throughput drug screen in 47 multiple myeloma cell lines against the NCATS MIPE library collection: KMS28BM_JCRB cell viability assay (AID 1919874). Note: potency is the fitted concentration of half-maximal effect; nearly all actives have a fitted effect of over 35% in size. An outline of the steps:
as §1

Assay [7] is described as follows: qHTS for identification of novel therapeutic agents for treatment of microphthalmiaassociated transcription factor (MiT) renal cell carcinoma (RCC) (AID 1963991; calls by dose curve; note: potency is the fitted concentration of half-maximal effect;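 for z-score: curves scaled with 100% = DMSO viability and 0% = empty wells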). Conditions: CellTiter-Glo, 48 h; for Potency: active = Z-AUC below -0.8 in all three lines; for z-score: stronger effect = lower value. An outline of the steps: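 UOK109/UOK124/UOK145 (TFE3 fusions, three partners); 500 cells/well; MIPE v4.0, 1912 cpds, 11 conc.; 48 h, 37 C; CellTiter-Glo, 15 min RT; lum. Norm.: DMSO 100%, empty 0%.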

A short description of assay [8]: qHTS profiling for inhibitors of Plasmodium falciparum proliferation (AID 504749).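 Note: 0% = DMSO vehicle and full inhibition = artemisinin control; nearly all actives have a fitted effect of over 60% in size.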 Conditions: P. falciparum in erythrocytes, SYBR Green DNA, 72 h, at 28.7 µM (top of the series). Summed up: (§2)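 Readout was DNA-dye fluorescence from lysed cultures, ex 485/em 535 nm. Parasitized red cells had grown 72 h with compound; data scaled between 0.29 uM artemisinin and DMSO wells and corrected using vehicle-only plates.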

In the next assay the test system is 3D7. The assay is described as above. As to conditions: P. falciparum in erythrocytes, SYBR Green DNA, 72 h; series mostly up to 28.7 µM. An outline of the steps:
as §2

Another assay has as its system 7G8. Described as above. Conditions: P. falciparum in erythrocytes, SYBR Green DNA, 72 h; series mostly up to 28.7 µM. An outline of the steps: as §2
The test system of a further assay is AA1029. Described as above. As to conditions: P. falciparum in erythrocytes, SYBR Green DNA, 72 h; series mostly up to 28.7 µM. An outline of the steps:
as §2

A further assay deals with AS120. The description is as above. As to conditions: P. falciparum in erythrocytes, SYBR Green DNA, 72 h; series mostly up to 28.7 µM. Summed up:
as §2

A further assay relates to ATS189. Described as above. As to conditions: P. falciparum in erythrocytes, SYBR Green DNA, 72 h; series mostly up to 28.7 µM. Summed up:
as §2

Another assay deals with ATS95. The assay is described as above. Conditions: P. falciparum in erythrocytes, SYBR Green DNA, 72 h; series mostly up to 28.7 µM. Summed up:
as §2

In another assay the test system is C2A. The assay is described as above. As to conditions: P. falciparum in erythrocytes, SYBR Green DNA, 72 h; series mostly up to 28.7 µM. Summed up:
as §2

The subject of a further assay is CP185. The description is as above. As to conditions: P. falciparum in erythrocytes, SYBR Green DNA, 72 h; series mostly up to 28.7 µM. An outline of the steps:
as §2

For the next assay, the system named is CP191. The assay is described as above. Conditions: P. falciparum in erythrocytes, SYBR Green DNA, 72 h; series mostly up to 28.7 µM. An outline of the steps: as §2
A further assay has as its system CP192. The description is as above. As to conditions: P. falciparum in erythrocytes, SYBR Green DNA, 72 h; series mostly up to 28.7 µM. An outline of the steps: as §2
For a further assay, the system named is CP194. The assay is described as above. Conditions: P. falciparum in erythrocytes, SYBR Green DNA, 72 h; series mostly up to 28.7 µM. Summed up: as §2
Assay [9] is described as follows: qHTS drug screen for cell cycle checkpoint inhibitors in PARPi-resistant BRCA-mutant ovarian cancer cell lines. (AID 1963452; calls by dose curve). As to conditions: PEO1/OlaR viability, CellTiter-Glo luminescence, 96 h, stronger effect = lower value. An outline of the steps: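 PEO1, PEO4 and PEO1/OlaR ovarian cancer cells, 600 per well, exposed 96 h at 37C to a dilution series. Viability read by CellTiter-Glo luminescence, normalized to DMSO and empty wells; activity summarized as Z-AUC.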

Where [10] appears, read: TFE3-RCC UOK109 viability, measured here: UOK109 Z-AUC.
Setting [11] is: TFE3-RCC viability, measured here: UOK124 Z-AUC.
[12] abbreviates: TFE3-RCC viability, measured here: UOK145 Z-AUC.

Results filed as inconclusive are left out. Activity calls are given as the source filed them. Unless noted, calls come from the whole dose curve; as a rule, active = well fitted curve in the direction sought with a large enough effect; inconclusive = small, poorly fitted or top-dose-only effect, or another doubt; inactive = no such curve, though single readings can be large; an effect the other way counts as inactive or inconclusive.

For the compound `Nc1ncnc2c1c(-c1cnc3[nH]ccc3c1)nn2C1CCCC1`, the Potency in assay [1] is 1320 nM (active); in assay [2] it was 1480 nM (active); in [3] it was 166 nM (active); in assay [4], 935 nM (active); in assay [5], 46.9 nM (active); in assay [6], 4180 nM (active). The Potency in assay [7] (TFE3-RCC UOK109 viability) was 264 nM (active). Moreover, the z-score is -2.06 in [7] (setting [10]), -1.51 in [7] (setting [11]) and -1.32 in assay [7] (setting [12]).

With `COC(=O)[C@]12CCC(C)(C)C[C@@H]1[C@@H]1C(=O)C=C3[C@@]4(C)C=C(C#N)C(=O)C(C)(C)[C@@H]4CC[C@@]3(C)[C@]1(C)CC2`, the Potency in assay [1] is 332 nM (active); in assay [2], 332 nM (active); in [3] it was 526 nM (active); in [4] it was 833 nM (active); in [5], 187 nM (active); in assay [6], 264 nM (active). For the same compound, the Potency in [7] (TFE3-RCC UOK109 viability) is 1180 nM (active). For the same compound, the z-score in assay [7] (setting [10]) was -1.73; in assay [7] (setting [11]), -1.69; in assay [7] (setting [12]) it was -1.96.

With `O=C(O)CO.[NH2-].[NH2-].[Pt+2]`, the Potency entry (in assay [1]; in assay [2]; in assay [3]; in assay [4]; in [5]; with 3D7) was “inactive” throughout. In addition, the Potency entry in the assay with 7G8, in the assay with AA1029, in the assay on AS120, in the assay on ATS189, with ATS95 and in the assay on C2A was “inactive” each time. Moreover, the Potency result with CP185, with CP191, in the assay with CP192 and in the assay on CP194 was “inactive” in each case. In addition, the z-score came out at 0.642 in assay [7] (setting [10]), 1.56 in [7] (setting [11]) and 1.18 in assay [7] (setting [12]). Further, the results for the activity, negative = inhibition in assay [8] (parasite line A) and in assay [8] (parasite line B) were 12% (inactive) and 15.6% (inactive), respectively.

With `CC(C)c1nn(-c2c(Cl)cccc2Cl)c2nc(Cc3ccc(OCCO)cc3)[nH]c(=O)c12`, the Potency in assay [1] was 74.3 nM (active); in [2] it was 46.9 nM (active); in assay [3] it was 118 nM (active); in assay [4], 264 nM (active); in [5], 52.6 nM (active); in assay [7] (TFE3-RCC UOK109 viability), 132 nM (active). Moreover, the Z-AUC is -1.25 (inactive) in [9], -2.35 in [9] (measured here: PEO1 parental Z-AUC) and -1.5 in assay [9] (measured here: PEO4 Z-AUC). For the same compound, the z-score in assay [7] (setting [10]) was -2.2; in assay [7] (setting [11]) it was -1.63; in assay [7] (setting [12]), -2.67.

On to `COc1c(N2C[C@@H]3CCCN[C@H]3C2)c(F)cc2c(=O)c(C(=O)O)cn(C3CC3)c12`, for which the Potency result (in assay [1]; in [2]; in assay [3]; in [5]; in the assay with 3D7; in the assay on AA1029) was “inactive” in each case. Further, the Potency entry in the assay with AS120, in the assay with ATS189, with ATS95, in the assay on C2A, in the assay with CP185 and in the assay with CP191 was “inactive” in each case. Moreover, the Potency result in the assay on CP192 and in the assay with CP194 was “inactive” in each case. Also, the Potency in assay [4] was 6620 nM (active). For the same compound, the z-score came out at 0.422 in assay [7] (setting [10]), 1.3 in assay [7] (setting [11]) and 1.53 in [7] (setting [12]). Also, the activity, negative = inhibition in assay [8] (parasite line A) is -20.4% (inactive); in assay [8] (parasite line B) it was -3.01% (inactive).
